Source: PubChem BioAssay
In the library only some 21% were active in any assay of this set; here they are far more common.
Pf growth 48h: P. falciparum growth inhibition at 48 hours (one generation) | P. falciparum luciferase growth in erythrocytes, 48 h | Potency, µM (top dose mostly 28.7 µM), without a hit: at the highest dose activity change, negative = inhibition, most hits filed as inhibitors | hit rate 5.9% among 310,000 | AID 504832; note: potency is the fitted concentration of half-maximal effect; % is set by controls: 0 for no effect and ±100 for the full control effect
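Parasite viability was followed by luminescence of a genomically integrated firefly luciferase. Cultures held 0.1% parasitemia at 2% hematocrit (final), incubated under 5% CO2 at 37 C.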
HCMV inh: inhibitors of human cytomegalovirus; activity change, negative = inhibition, % at 57.5 µM; HFF cells, HCMV-luciferase reporter, 72 h; hits give low values; hit rate 4.5% among 410,000; in the data active = activity change below about -60%; inconclusive = no clear call, values can overlap the other calls; inactive = above about -39%; note: % is set by controls: 0 for no effect and ±100 for the full control effect
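Inhibition of viral replication was scored as loss of reporter luminescence in HFFs infected with HCMV-luciferase (MOI 1 PFU/cell) for 72 h; compounds tested at 2 doses, normalized to buffer and Salinomycin controls.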
HCV inhibitor: HCV inhibition; Huh7.5.1 HCVcc-Cre infection, luciferase reporter, 44 h; Potency, µM (highest dose often 41.8 µM), inactives show top-dose activity change, negative = inhibition, most hits filed as inhibitors; hit rate 3.4% among 340,000; note: potency is the fitted concentration of half-maximal effect; % is set by controls: 0 for no effect and ±100 for the full control effect
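Cells seeded at 1,000/well and cultured 4 h, then compounds added followed by HCVcc-Cre virus (~0.5 moi). After 44 h further culture, luciferase substrate was added, plates held 15 min at room temperature, and luminescence read for 15 sec.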
Pf growth 96h: P. falciparum growth inhibition at 96 hours; Potency, µM (highest dose often 28.7 µM), for inactives: at the highest dose activity change, negative = inhibition, most hits filed as inhibitors; hit rate 6.9% among 320,000; P. falciparum luciferase reporter growth, 96 h; note: potency is the fitted concentration of half-maximal effect; % is set by controls: 0 for no effect and ±100 for the full control effect
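P. falciparum expressing integrated firefly luciferase, in erythrocytes at 2% hematocrit, 0.05% parasitemia, incubated with compounds 96 h at 37 C, 5% CO2. Growth inhibition read as loss of luminescence; two-generation exposure targets delayed-death apicoplast inhibitors.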
Shiga inhibitor: inhibitors of Shiga toxin in Vero cells; Vero cells, Shiga toxin protein synthesis inhibition reporter; inhibition, % at 38.7 µM; hit rate 9.2% among 290,000; AID 2315; in the data active = inhibition mostly above about 28%, no sharp cut-off; inactive = mostly below about 43%; note: 0% is about no effect
Cycloheximide cs: affects cycloheximide protein synthesis inhibition readout, counter-screen. max response, %. cell reporter, cycloheximide protein synthesis inhibition counterscreen. AID 2314. hit rate 12% among 300,000; in the data active = max response mostly above about 13%, no sharp cut-off; inactive = mostly below about 14%; note: read at 38.3 µM for the half of the compounds with a filed dose; 0% is about no effect
* marks the source's active call; other numbers are inactive results; ! = not confirmed by another sample; [ ] = dose if it differs, or a comment. Unless noted, calls come from the whole dose curve; as a rule, active = well fitted inhibition curve with a large enough effect; inconclusive = small, poorly fitted or top-dose-only effect, or another doubt; inactive = no such curve, though single readings can be large or run the other way.

For Cc1cccc(N2CCN(C(=O)CCS(=O)(=O)c3ccc4c(c3)oc(=O)n4C)CC2)c1C the results were Pf growth 48h 13µM*, HCMV inh -62*!, HCV inhibitor 11µM*, Pf growth 96h 9.3µM*, Shiga inhibitor 16 and Cycloheximide cs -1.
C/C(=N\NC1=NCCN1)c1ccc(Cl)cc1 was read as Pf growth 48h inconclusive, HCMV inh 5, HCV inhibitor 2%, Pf growth 96h 2.3µM*, Shiga inhibitor 14 and Cycloheximide cs 1.
`Cc1nonc1NC(=O)c1ccc(Cl)c(S(=O)(=O)N2CCCCC2)c1` gave Pf growth 48h -6%, HCMV inh -29, HCV inhibitor 6%, Pf growth 96h 2.6µM*, Shiga inhibitor 4 and Cycloheximide cs 2.
Screening O=C(CSc1ncnc2ccccc12)Nc1ccc2c(c1)OCCO2 returned Pf growth 48h 14%, HCMV inh -6, HCV inhibitor inconclusive, Pf growth 96h 16%, Shiga inhibitor 63 and Cycloheximide cs 31*.
For CC(NC(=O)Nc1ccccc1Cl)c1ccc2c(c1)OCO2 (stereo unspecified) the results were Pf growth 48h 11%, HCMV inh -3, HCV inhibitor -29%, Pf growth 96h 135%, Shiga inhibitor -4 and Cycloheximide cs 11.
Screening COc1ccc(N(CC(=O)Nc2ccc(Cl)cc2C)S(=O)(=O)c2ccccc2)c(OC)c1 returned HCMV inh -71*.
Screening Cc1ccccc1-c1cc2c(nn1)-c1ccccc1C2=O returned Pf growth 48h 4.1µM*, HCMV inh 95, HCV inhibitor 0%, Shiga inhibitor 83* and Cycloheximide cs 18.
Screening Cc1cn([C@H]2C[C@H](O)[C@@H](CCC(=O)NCC3CCCO3)O2)c(=O)[nH]c1=O (stereo partly specified) returned HCMV inh -7.
Cc1ccc(-n2nc(C(=O)NN)c(C)c(C#N)c2=O)cc1Cl was read as Pf growth 48h inconclusive, HCMV inh 14, HCV inhibitor inconclusive, Pf growth 96h -2%, Shiga inhibitor -9 and Cycloheximide cs -9.
`COc1cc(CNc2ccc3[nH]c(=O)[nH]c3c2)ccc1OCc1ccccc1C` gave Pf growth 48h 8%, HCMV inh -70*, HCV inhibitor -38%, Pf growth 96h 1%, Shiga inhibitor 27 and Cycloheximide cs 22.
CCOC(=O)CCNC(=O)Nc1ccc2nc(C)n(Cc3ccc(Cl)cc3)c(=O)c2c1 was read as Pf growth 48h 0%, HCMV inh 49, HCV inhibitor -23%, Pf growth 96h 7%[5.75 µM], Shiga inhibitor 30 and Cycloheximide cs -1.
CC(C)NC(=O)COc1coc(CN2CCN(C(=O)c3ccco3)CC2)cc1=O was read as Pf growth 48h 10%, HCMV inh 3, HCV inhibitor 10% and Pf growth 96h 0%.
For Cc1cc(N2CCC(C)CC2)nc2ccc(NC(=O)Cc3ccccc3Br)cc12 the results were HCMV inh -16.
For COc1cccc(-c2nn(-c3ccccc3)cc2CNC(C)Cn2cncn2)c1 (stereo unspecified) the results were Pf growth 48h 36%, HCMV inh 36, HCV inhibitor 9%, Pf growth 96h 10µM*, Shiga inhibitor 111* and Cycloheximide cs 34*.
CN1CCC(Oc2ccccc2Sc2ccc(C(F)(F)F)cc2)CC1 was read as Pf growth 48h inconclusive, HCMV inh inconclusive, HCV inhibitor 11µM*, Pf growth 96h inconclusive, Shiga inhibitor -17 and Cycloheximide cs -7.
`Nc1ccn([C@@H]2O[C@H](CNC(=O)[C@@H](N)CSCc3ccccc3)[C@@H](O)[C@H]2O)c(=O)n1` gave HCMV inh 6.
For COCCN1CCN(C(=O)c2ccc3nc(Cc4ccccc4F)oc3c2)CC1 the results were Pf growth 48h -3%, HCMV inh 7, HCV inhibitor 11%, Pf growth 96h inconclusive, Shiga inhibitor 15 and Cycloheximide cs 9.
`N#CC12C(N)=NC3(OCCO3)C1(C#N)C1=C(CCC1)NC2c1ccccc1` (stereo unspecified) gave Pf growth 48h 30%, HCMV inh 8, HCV inhibitor 7%, Pf growth 96h 37%, Shiga inhibitor 25 and Cycloheximide cs 17*.
